Results on ten compounds are retold here after PubChem BioAssay (NCI).

Test [1] is described as follows: NCI Yeast Anticancer Drug Screen. Data for the rad50 strain (AID 155).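 Note: 0% = growth of vehicle-only cultures of the same strain.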 Particulars: S. cerevisiae rad50 strain growth inhibition, hits give high values. The method in brief: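 Compounds were tested on a yeast strain with an engineered DNA damage repair alteration; the reported value is growth inhibition normalised to vehicle treatment.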
Test [2] can be described thus: NCI Yeast Anticancer Drug Screen. Data for the mec2-1 strain (AID 157). Particulars: S. cerevisiae mec2-1 strain, hits give high values. The method in brief: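 Mutant yeast (mec2-1) grown with compound; growth inhibition relative to vehicle control reported.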
Test [3] can be described thus: NCI Yeast Anticancer Drug Screen. Data for the sgs1 mgt1 strain (AID 161).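 Note: 0% = growth of cultures given vehicle only.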 The conditions noted are these: S. cerevisiae sgs1 mgt1 strain, hits give high values. The method in brief:
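Percent growth inhibition was derived by comparing compound-exposed mutant yeast with vehicle-exposed cultures. The strain carries alterations in DNA damage repair.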

Test [4] can be described thus: NCI Yeast Anticancer Drug Screen. Data for the cln2 rad14 strain (AID 165).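 Note: 0% = growth equal to vehicle treated cultures.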 The conditions noted are these: S. cerevisiae cln2 rad14 strain, hits give high values. Summed up: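 Readout is yeast growth inhibition versus vehicle-treated controls, using a strain with cln2 and rad14 alterations exposed to compound.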
Test [5] can be described thus: NCI Yeast Anticancer Drug Screen. Data for the bub3 strain (AID 167). Particulars: S. cerevisiae bub3 mutant strain, hits give high values. Summed up:
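Growth of a checkpoint-deficient yeast mutant is measured after compound exposure. Values represent inhibition relative to vehicle.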

Test [6] can be described thus: NCI Yeast Anticancer Drug Screen. Data for the mlh1 rad18 strain (AID 175). The conditions noted are these: S. cerevisiae mlh1 rad18 strain growth inhibition, hits give high values. Summed up: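 Genetically defined yeast (DNA repair-deficient) exposed to compounds; growth inhibition determined relative to vehicle.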
The mark [7] stands for this setting: at 5.0 µM (retest, dose inferred, filed as 0.5).
Setting [8] is: at 50.0 µM (retest, dose inferred, filed as 5.0).

Molecules are shown by their SMILES. The panel holds about 79,000 compounds, 15% with a hit somewhere; the sample as a whole holds those more often. Values without a mark were called inactive. Active and inactive are the calls of the source. Cut-off read from the data, not from the text of the source: active = growth inhibition above about 70%; inactive = the rest. Where a SMILES comes first, the peptide text is derived from it. The star is where a group is joined. X7 = Clc1c(Cl)c(Cl)c(O*)c(Cl)c1Cl; Boc = CC(C)(C)OC(=O)*; OBn = c1ccc(CO*)cc1; Bn = c1ccc(C*)cc1

Take `CCOP(=O)(OCC)OC1c2[nH]ccc2-c2cc(C(=O)OC)[nH]c2C1OC` (stereo not given): the growth inhibition in test [1] (setting [7]) is 3%; in test [1] (setting [8]) it was 11%; in test [1] (at 50.0 µM), 12.5%; in test [2] (setting [7]), 0%; in test [2] (setting [8]) it was 10%; in test [2] (at 50.0 µM) it was 25.9%. Besides, the growth inhibition in test [3] (setting [7]) was -3%; in test [3] (setting [8]), 17%; in test [3] (at 50.0 µM) it was 83.2% (active); in test [4] (setting [7]), -6%; in test [4] (setting [8]) it was 6%; in test [4] (at 50.0 µM), 5.9%. The growth inhibition was 3% in test [5] (setting [7]); -2% in test [5] (setting [8]); 21.5% in test [5] (at 50.0 µM); -5% in test [6] (setting [7]); 15% in test [6] (setting [8]); 61.4% in test [6] (at 50.0 µM).
As to `C\C=C/C=C/C=C/C(=O)O`, the growth inhibition in test [1] (setting [7]) was 5%; in test [1] (setting [8]), 13%; in test [1] (at 50.0 µM) it was 66.5%; in test [2] (setting [7]), 2%; in test [2] (setting [8]), -4%; in test [2] (at 50.0 µM), 60.1%. Besides, the growth inhibition was 2% in test [3] (setting [7]); 7% in test [3] (setting [8]); 42.3% in test [3] (at 50.0 µM); -2% in test [4] (setting [7]); 3% in test [4] (setting [8]); 40.6% in test [4] (at 50.0 µM). In addition, the growth inhibition is 4% in test [5] (setting [7]); 0% in test [5] (setting [8]); 95% (active) in test [5] (at 50.0 µM); 1% in test [6] (setting [7]); 8% in test [6] (setting [8]); 45% in test [6] (at 50.0 µM).
In the case of `CC(C)CC(NC(=O)C(CCC(=O)OCc1ccccc1)NC(=O)OC(C)(C)C)C(=O)NC(COCc1ccccc1)C(=O)NC(Cc1ccccc1)C(=O)Oc1c(Cl)c(Cl)c(Cl)c(Cl)c1Cl` (stereo not given) (Boc-E(OBn)LS(Bn)F-X7; configuration not given here), the growth inhibition in test [1] (setting [7]) is 39%; in test [1] (setting [8]), 58%; in test [1] (at 50.0 µM) it was 80.5% (active); in test [2] (setting [7]), 36%; in test [2] (setting [8]), 56%; in test [2] (at 50.0 µM), 84.8% (active). Moreover, the growth inhibition in test [3] (setting [7]) was 38%; in test [3] (setting [8]), 80% (active); in test [3] (at 50.0 µM) it was 82.8% (active); in test [4] (setting [7]) it was 26%; in test [4] (setting [8]) it was 53%; in test [4] (at 50.0 µM), 85.3% (active). For the same compound, the growth inhibition was 34% in test [5] (setting [7]); 84% (active) in test [5] (setting [8]); 78% (active) in test [5] (at 50.0 µM); 42% in test [6] (setting [7]); 76% (active) in test [6] (setting [8]); 79.6% (active) in test [6] (at 50.0 µM).
Turning to `O=C1C=CC(=O)N1CCc1ccccc1`, the growth inhibition in test [1] (setting [7]) was -33%; in test [1] (setting [8]), 97% (active); in test [1] (at 50.0 µM), 99.5% (active); in test [2] (setting [7]), -31%; in test [2] (setting [8]), 98% (active); in test [2] (at 50.0 µM), 99.5% (active). Further, the growth inhibition in test [3] (setting [7]) is -34%; in test [3] (setting [8]) it was 98% (active); in test [3] (at 50.0 µM) it was 99.3% (active); in test [4] (setting [7]) it was -10%; in test [4] (setting [8]), 98% (active); in test [4] (at 50.0 µM), 99.3% (active). Also, the growth inhibition was -45% in test [5] (setting [7]); 98% (active) in test [5] (setting [8]); 99.3% (active) in test [5] (at 50.0 µM); -90% in test [6] (setting [7]); 97% (active) in test [6] (setting [8]); 99.2% (active) in test [6] (at 50.0 µM).
As for `COc1ccc2[nH]cc(C(=O)O)c2c1`, the growth inhibition was -4% in test [1] (setting [7]); 55% in test [1] (setting [8]); 38% in test [1] (at 50.0 µM); -5% in test [2] (setting [7]); 65% in test [2] (setting [8]); 2.6% in test [2] (at 50.0 µM). Moreover, the growth inhibition in test [3] (setting [7]) is 7%; in test [3] (setting [8]), 31%; in test [3] (at 50.0 µM), 66.3%; in test [4] (setting [7]) it was 0%; in test [4] (setting [8]), 36%; in test [4] (at 50.0 µM) it was 40%. In addition, the growth inhibition was 1% in test [5] (setting [7]); 46% in test [5] (setting [8]); 79.8% (active) in test [5] (at 50.0 µM); -30% in test [6] (setting [7]); 84% (active) in test [6] (setting [8]); 25% in test [6] (at 50.0 µM).
On to `CC1CCN(CCCOC(=O)c2ccccc2)CC1`, for which the growth inhibition was 25% in test [1] (setting [7]); 40% in test [1] (setting [8]); 58.9% in test [1] (at 50.0 µM); 13% in test [2] (setting [7]); 56% in test [2] (setting [8]); 30.5% in test [2] (at 50.0 µM). For the same compound, the growth inhibition was 35% in test [3] (setting [7]); 66% in test [3] (setting [8]); 62.1% in test [3] (at 50.0 µM); 25% in test [4] (setting [7]); 54% in test [4] (setting [8]); 77% (active) in test [4] (at 50.0 µM). The growth inhibition in test [5] (setting [7]) is 31%; in test [5] (setting [8]) it was 64%; in test [5] (at 50.0 µM), 63.2%; in test [6] (setting [7]) it was 52%; in test [6] (setting [8]) it was 74% (active); in test [6] (at 50.0 µM), 55%.
`N=c1n(CC(=O)NC23CC4CC(CC(C4)C2)C3)c2ccccc2n1CC(=O)NC12CC3CC(CC(C3)C1)C2`: the growth inhibition in test [1] (setting [7]) was -4%; in test [1] (setting [8]), 34%; in test [1] (at 50.0 µM), 59.1%; in test [2] (setting [7]), -15%; in test [2] (setting [8]), 8%; in test [2] (at 50.0 µM), 34.2%. The growth inhibition is -2% in test [3] (setting [7]); 42% in test [3] (setting [8]); 44.5% in test [3] (at 50.0 µM); -14% in test [4] (setting [7]); 25% in test [4] (setting [8]); 44% in test [4] (at 50.0 µM). The growth inhibition in test [5] (setting [7]) is -19%; in test [5] (setting [8]) it was 12%; in test [5] (at 50.0 µM), 59.5%; in test [6] (setting [7]), -5%; in test [6] (setting [8]), 27%; in test [6] (at 50.0 µM), 79.1% (active).
Take `COC(=O)NNc1c([N+](=O)[O-])cnn(-c2ccccc2)c1=O`: the growth inhibition in test [1] (setting [7]) is 18%; in test [1] (setting [8]), 56%; in test [1] (at 50.0 µM), 14.9%; in test [2] (setting [7]), -5%; in test [2] (setting [8]) it was 10%; in test [2] (at 50.0 µM), 0.55%. The growth inhibition in test [3] (setting [7]) was -1%; in test [3] (setting [8]), -14%; in test [3] (at 50.0 µM), 14%; in test [4] (setting [7]) it was 9%; in test [4] (setting [8]), 32%; in test [4] (at 50.0 µM), 30%. Further, the growth inhibition in test [5] (setting [7]) was 11%; in test [5] (setting [8]), 26%; in test [5] (at 50.0 µM) it was 0.9%; in test [6] (setting [7]) it was -11%; in test [6] (setting [8]) it was -12%; in test [6] (at 50.0 µM), -8.15%.
Consider `COC(=O)C1=C(C)NC(C)=C(C(=O)OC)C1c1ccc(/[N+]([O-])=C/c2ccccc2)cc1`, for which the growth inhibition was 4% in test [1] (setting [7]); 43% in test [1] (setting [8]); 85% (active) in test [1] (at 50.0 µM); 5% in test [2] (setting [7]); 34% in test [2] (setting [8]); 70.8% (active) in test [2] (at 50.0 µM). Moreover, the growth inhibition in test [3] (setting [7]) is 13%; in test [3] (setting [8]) it was 25%; in test [3] (at 50.0 µM), 96.4% (active); in test [4] (setting [7]) it was -1%; in test [4] (setting [8]) it was 40%; in test [4] (at 50.0 µM), 60.2%. In addition, the growth inhibition was 17% in test [5] (setting [7]); 74% (active) in test [5] (setting [8]); 78.8% (active) in test [5] (at 50.0 µM); -7% in test [6] (setting [7]); 67% in test [6] (setting [8]); 93.2% (active) in test [6] (at 50.0 µM).
On to `CC(C)=CCc1c2c(c(O)c3c(=O)c(-c4ccc(O)cc4O)coc13)C=CC(C)(C)O2`, for which the growth inhibition was -20% in test [1] (setting [7]); 95% (active) in test [1] (setting [8]); 83.2% (active) in test [1] (at 50.0 µM); -13% in test [2] (setting [7]); 97% (active) in test [2] (setting [8]); 86% (active) in test [2] (at 50.0 µM). Moreover, the growth inhibition in test [3] (setting [7]) is -11%; in test [3] (setting [8]), 95% (active); in test [3] (at 50.0 µM), 85.9% (active); in test [4] (setting [7]), 15%; in test [4] (setting [8]), 97% (active); in test [4] (at 50.0 µM), 83.2% (active). The growth inhibition is 26% in test [5] (setting [7]); 96% (active) in test [5] (setting [8]); 81.2% (active) in test [5] (at 50.0 µM); 7% in test [6] (setting [7]); 95% (active) in test [6] (setting [8]); 84.7% (active) in test [6] (at 50.0 µM).
